We go through 40 compounds from PubChem BioAssay (NCI).

This is part of a sample that, as a whole, favours compounds with a hit. Of some 83,000 tested, about 20% had one in any assay.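 Negative percent growth values reflect cell death: -40 means 40% of the cells present at the start died, and -100 means all died.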 Calls of active or inactive are those of the source.

The test system of the assay is A498 renal. Description: NCI-60 one-dose screen, 48 h (100 = growth as untreated, 0 = no growth, -100 = all killed). As to conditions: 10 µM. The method, then:
Growth inhibition of the A498 human tumor cell line is measured as a screen for anti-cancer activity. Cells are grown in 96 well plates and exposed to the test compound for 48 hours. Compounds are tested at a single concentration, which is 10^-5 M for most compounds. The reported endpoint is percent growth (GI% or GIPRCNT), where numbers from 0 - 100% represent growth inhibition, and numbers from -100% - 0 represent cell death. For example, a value of 40 represents 60% growth inhibition. A value of 0 means no net growth occurred over the course of the experiment. A value of -40 indicates 40% of cells at the beginning of the experiment died by the end of the experiment. A value of -100 means all cells are dead at the end of the experiment.
NCI-60 Human Tumor Cell Lines Screen was performed using the standard one-dose NCI protocol, which is described in more detail at https://dtp.cancer.gov/discovery_development/nci-60/default.htm.
Compounds with GIPRCNT values below 10 were considered active. Activity score was based on GIPRCNT using the following formula: […]
Score is 0 for GIPRCNT values of 100 or above, 50 for GIPRCNT values of 0, and 100 for GIPRCNT values of -100.
For the compound `C/C=C/C1=CN2C(=O)c3cc(OC4OC(C)C(NC)C(C)(O)C4O)c(C)c(O)c3N=C[C@@H]2C1` (stereo not given in full), the growth is -83.1% (active).
As to `CC(CN(C)C)Oc1ccc(OC(C)CN(C)C)c2c1C(=O)c1ccccc1C2=O` (stereo not given), the growth was 59.6% (inactive).
Turning to `CCCCN(CCCC)C(=O)[C@H](CC)[C@@H]1CC[C@@H](C)[C@@H]([C@H](C)[C@@H](O)[C@@H](C)C(=O)[C@H](CC)C2O[C@]3(C=C[C@@H](O)[C@]4(CC[C@@](C)([C@H]5CC[C@](O)(CC)[C@H](C)O5)O4)O3)[C@H](C)C[C@@H]2C)O1` (stereo not given in full), the growth was -14.6% (active).
Consider `Cc1ccc(S(=O)(=O)N/N=C2\CCCc3ccccc32)cc1`, for which the growth is 91.8% (inactive).
To `O=C(O)c1cn(C2CC2)c2cc(N3CCN(C(=O)c4cc(-c5ccc(Cl)cc5)nc5ccccc45)CC3)c(F)cc2c1=O` belongs 74.2% (inactive).
To `C[C@]12CC[C@@H]3c4ccc(OS(=O)(=O)O)cc4CC[C@H]3[C@@H]1CC[C@@H]2NS(=O)(=O)c1ccc(-c2ccccc2)cc1` belongs 85.1% (inactive); to `CCOC(=O)Cn1c(=O)c2sc3ncccc3c2n2nnc(-c3ccccc3)c12`, 152% (inactive); to `O=C(O)c1ccc(-n2cc(CNc3ccc(Oc4ccccc4)cc3)c(-c3ccccc3)n2)cc1`, 83.2% (inactive).
In the case of `O=C1/C=C/[C@@H](O)[C@@H]2C[C@@H](O)C[C@H]2/C=C/CCC[C@@H](C(F)(F)F)O1`, the growth was 84.8% (inactive).
As for `CC(=O)/C(=C/c1ccc(Br)cc1)C(=O)c1ccccc1`, the figure is 91.6% (inactive); as for `CC[C@@H](C(=O)[C@H](C)[C@H](O)[C@@H](C)[C@H]1O[C@H]([C@@H](CC)C(=O)O)CC[C@H]1C)C1O[C@]2(C=C[C@@H](O)[C@]3(CC[C@@](C)([C@H]4CC[C@](O)(CC)[C@H](C)O4)O3)O2)[C@H](C)C[C@@H]1C` (stereo not given in full), -69.6% (active); as for `Nc1ccn(Cc2nnc(CCC(=O)c3nc4ccccc4[nH]3)o2)c(=O)n1`, 61.7% (inactive).
To `CN1CCN(c2cc3c(cc2F)c(=O)c(C(=O)O)cn3-c2ccc(F)cc2)CC1` belongs 86.8% (inactive); to `COc1cc(-c2nn(-c3cccc(NC(=O)CCNc4ccc(N5CCOCC5)cc4)c3)cc2-c2ccncc2)ccc1Cl`, 18.3% (inactive).
To `Cc1ccc(/C=C2/C(=O)N(C)c3ccc(S(=O)(=O)Nc4ccc(C(C)(C)C)cc4)cc32)s1` belongs 90.8% (inactive); to `COc1cc(-c2nn(-c3ccc(NC(=O)NCCCNC(=O)c4ccccc4)cc3)cc2-c2ccncc2)ccc1Cl`, 12.7% (inactive).
With `C=C(NC(=O)C(=C)NC(=O)c1csc(C2=NC3c4csc(n4)C4NC(=O)c5csc(n5)C(C(C)(O)C(C)O)NC(=O)C5CSC(=N5)C(=CC)NC(=O)C(C(C)O)NC(=O)c5csc(n5)C3(CC2)NC(=O)C(C)NC(=O)C(=C)NC(=O)C(C)NC(=O)C(C(C)CC)NC2C=Cc3c(C(C)O)cc(nc3C2O)C(=O)OC4C)n1)C(N)=O` (stereo not given), the growth was -41.5% (active).
In the case of `Nc1cc(Br)c(-c2nn3c(CCC(=O)c4nc5ccccc5[nH]4)nnc3s2)c(Br)c1`, the growth was 65.6% (inactive).
For the compound `COc1cc(C2CC(c3cc(Cl)c(C)cc3O)=NN2c2ccc(S(N)(=O)=O)cc2)cc(OC)c1OC` (stereo not given), the growth is 43.3% (inactive).
To `COc1ccc(/C=C/c2nnc(/C=C/c3ccc(OC)c(OC)c3)o2)cc1OC` belongs 31.4% (inactive).
For the compound `Cc1c[nH]c(=O)n(Cc2nnc(CCC(=O)c3nc4ccccc4[nH]3)o2)c1=O`, the growth is 11.5% (inactive).
To `CC(C)(C)c1nn(-c2ccccc2)c2c1CC1(CN2Cc2ccc(Cl)cc2)C(=O)c2ccccc2C1=O` belongs 76.5% (inactive); to `CCN1C(=O)CC(SC2CC(=O)N(CC)C2=O)C1=O` (stereo not given), 74.9% (inactive); to `COc1cc2cc(Oc3ccc(NC(=O)Nc4ccc(C(F)(F)F)cc4)cc3)c(C)nc2cc1OC`, 90.5% (inactive).
Turning to `COc1cc(NC(=O)C2=C(N3CCOCC3)/C(=C/c3ccc(Cl)cc3)CC2)cc(OC)c1OC`, the growth was 98.3% (inactive).
To `O=C1c2ccccc2C(=O)c2c1ccc1c(=O)n(-c3ccccc3C(F)(F)F)nnc21` belongs 82% (inactive); to `COc1cccc(C2C(C#N)=C(N)Oc3cc(N)ccc32)c1` (stereo not given), 1.48% (active).
For the compound `O=C(CN(C1CCCCC1)C1CCCCC1)Nc1ccc(S(=O)(=O)c2ccc(NC(=O)CN(C3CCCCC3)C3CCCCC3)cc2)cc1`, the growth was 89.4% (inactive).
As for `CC(=O)Nc1ccc(S(=O)(=O)c2ccnc3cc(Cl)ccc23)cc1`, the figure is 95.9% (inactive); as for `COc1cc(C(=O)/C(C)=C/c2c[nH]c3ccccc23)cc(OC)c1OC`, 24.8% (inactive).
For `COc1cc(-c2nn(-c3cccc(NC(=O)NCCNC(=O)c4ccccc4)c3)cc2-c2ccncc2)ccc1Cl`, the growth was -3.29% (active).
As for `CCCCCCCCCCOC(c1ccccc1)c1ccccc1`, the figure is 109% (inactive); as for `COC(=O)c1c[nH]c2cc(OC(C)C)c(OC(C)C)cc2c1=O`, 103% (inactive); as for `O=C(Nc1ccc(OS(=O)(=O)c2ccccc2)cc1)C1CCCCC1`, 105% (inactive).
To `COc1cc(/C=C/c2cc(/C=C/c3ccc(O)c(OC)c3)[nH]c(=O)n2)ccc1O` belongs 62.8% (inactive); to `COc1cc2cc(Oc3ccc(NC(=O)c4cccc(C(F)(F)F)c4)cc3)c(C)nc2cc1OC`, 0.391% (active); to `O=C(CCn1cnc2c(cc(-c3ccccc3)n2-c2ccccc2)c1=O)Nc1ccc(F)cc1`, 63.8% (inactive).
For the compound `Cc1ccc(NCCN(C)CC(C)O)c2c(=O)c3ccccc3sc12` (stereo not given), the growth is 68.4% (inactive).
For the compound `CN(C)CCCSc1ccccc1NC1=C(Cl)C(=O)C(Nc2ccccc2SCCCN(C)C)=C(Cl)C1=O`, the growth is 105% (inactive).
To `O=C(O)c1cc([N+](=O)[O-])ccc1Oc1ccccc1` belongs 102% (inactive).
